Assay [1] relates to DLD1. The experiment in a line: cell viability (CellTiter-Glo) relative to plate median (fraction of plate median); higher = more viable cells. Conditions: 5 µM; treatment time 24 h; reporter: 7TFP. In a few lines: (§1)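 After seeding in 384-well plates, colorectal cancer cell lines carrying stable lentiviral TCF/Wnt firefly luciferase reporters (7TFP or TCF4/Wnt) were left 24 h. Library compounds were then added at a final 5 µM for 24 h. A Tecan F500 reader measured firefly luciferase or CellTiterGlo luminescence on parallel plates, with each well normalised to the plate median by webcellHTS2 (additive, no log transformation), and two independent replicates averaged.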

In assay [2] the test system is HCT116. The assay is described as above. The following applies: 5 µM; treatment time 24 h; reporter: TCF4/Wnt. In outline: as §1
For assay [3], the system named is SW480. The assay is described as above. The following applies: 5 µM; treatment time 24 h; reporter: 7TFP. In outline:
as §1

Assay [4] deals with DLD1. The experiment in a line: TCF/Wnt firefly luciferase reporter signal relative to plate median (fraction of plate median); higher = higher Wnt reporter signal. The following applies: 5 µM; treatment time 24 h; reporter: 7TFP. In outline: as §1
For assay [5], the system named is SW480. Described as above. The following applies: 5 µM; treatment time 24 h; reporter: 7TFP. In outline:
as §1

± gives the standard deviation of the averaged measurements.

`C=CC[C@]1(O)CC[C@H]2[C@@H]3CCC4=CC(=O)CCC4=C3C=C[C@@]21C`: the cell viability was 1.11 ± 0.16 in assay [1], 0.961 ± 0.052 in assay [2] and 0.963 ± 0.081 in assay [3]. In addition, the “TCF/Wnt firefly luciferase reporter signal” value in assay [4] was 0.945 ± 0.078; in assay [5], 0.9875 ± 0.00071.
With `O=C1c2ccccc2-c2cccc3cccc1c23`, the cell viability in assay [1] stood at 1 ± 0.084; in assay [2], 0.852 ± 0.088; in assay [3], 0.991 ± 0.028. For the same compound, the “TCF/Wnt firefly luciferase reporter signal” value in assay [4] was 0.912 ± 0.056; in assay [5], 0.987 ± 0.033.
For the compound `COc1ccc(C(CN(C)C)C2(O)CCCCC2)cc1` (stereo not given), the cell viability was 1.06 ± 0.014 in assay [1], 0.972 ± 0.035 in assay [2] and 1.03 ± 0.044 in assay [3]. Also, the figures for the “TCF/Wnt firefly luciferase reporter signal” value in assay [4] and in assay [5] were 0.924 ± 0.069 and 0.907 ± 0.029, respectively.
The like results for `CC(C)Nc1nc(Cl)nc(NC(C)C)n1` were, in that order, 1.02 ± 0.049, 0.952 ± 0.0014, 0.949 ± 0.025, 0.973 ± 0.038 and 0.944 ± 0.018.
`C[C@]12CCC3C(CC[C@H]4C[C@H](OS(=O)(=O)O)CC[C@]34C)C1CCC2=O` (stereo not given in full): the cell viability in assay [1] was determined as 1.03 ± 0.021; in assay [2], 1.02 ± 0.079; in assay [3], 1.04 ± 0.061. For the same compound, the “TCF/Wnt firefly luciferase reporter signal” value in assay [4] was 0.755 ± 0.015; in assay [5], 0.966 ± 0.039.
Consider `CCC[C@H]1CCCCN1`, for which the cell viability is 1.01 ± 0.021 in assay [1], 0.936 ± 0.046 in assay [2] and 0.983 ± 0.039 in assay [3]. The “TCF/Wnt firefly luciferase reporter signal” value in assay [4] was determined as 1.04; in assay [5] it was 1.05 ± 0.087.
In the same order, the values of `CN(C)C(=O)Oc1cccc([N+](C)(C)C)c1` are 1.06 ± 0.089, 0.979 ± 0.017, 1.01 ± 0.017, 1.03 ± 0.15 and 1.09 ± 0.021.
Take `COc1cc2occc2c2oc(=O)ccc12`: the cell viability in assay [1] turned out to be 0.986 ± 0.076; in assay [2], 0.941 ± 0.11; in assay [3] it was 0.95 ± 0.026. Also, the entries for the “TCF/Wnt firefly luciferase reporter signal” value in assay [4] and in assay [5] were 1.06 ± 0.17 and 0.818 ± 0.11, respectively.
As for `COP(=S)(OC)SCn1nnc2ccccc2c1=O`, the cell viability is 0.983 ± 0.02 in assay [1], 0.939 ± 0.049 in assay [2] and 0.955 ± 0.0071 in assay [3]. In addition, the “TCF/Wnt firefly luciferase reporter signal” value in assay [4] was 0.991 ± 0.13; in assay [5] it was 0.903 ± 0.14.
Consider `COc1cc(O)c2c(=O)oc3cc(O)cc(C)c3c2c1` [Alternariol-9-methylether], for which the cell viability in assay [1] was determined as 0.979 ± 0.044; in assay [2], 1.03 ± 0.073; in assay [3], 1.01 ± 0.042. The “TCF/Wnt firefly luciferase reporter signal” value in assay [4] came out at 0.946 ± 0.1; in assay [5] it was 1.06 ± 0.064.
As to `C[C@]12CC[C@H]3[C@@H](CC[C@]4(O)C[C@@H](O)CC[C@]34C=O)[C@@]1(O)CC[C@@H]2C1=CC(=O)OC1`, the figures for the cell viability in assay [1], in assay [2] and in assay [3] were 0.579 ± 0.021, 0.502 ± 0.12 and 0.746 ± 0.046, respectively. Further, the “TCF/Wnt firefly luciferase reporter signal” value in assay [4] turned out to be 0.226 ± 0.12; in assay [5], 0.58 ± 0.054.
The like results for `OC[C@@H]1CCCN2CCCC[C@H]12` were, in that order, 1.04 ± 0.014, 1 ± 0.053, 0.995 ± 0.036, 0.898 ± 0.14 and 0.964 ± 0.065.
Regarding `O=[N+]([O-])c1cc(O)c(O)c([N+](=O)[O-])c1`, the cell viability in assay [1] amounted to 0.891 ± 0.081; in assay [2], 0.942 ± 0.096; in assay [3] it was 1.03 ± 0.073. Further, the figures for the “TCF/Wnt firefly luciferase reporter signal” value in assay [4] and in assay [5] were 0.831 ± 0.27 and 0.852 ± 0.044, respectively.
The like results for `COc1ccc(C[C@H]2NC[C@H](O)[C@H]2OC(C)=O)cc1` were, in that order, 0.831 ± 0.052, 0.513 ± 0.065, 1.06 ± 0.042, 0.248 ± 0.011 and 0.357 ± 0.036.
In the same order, the values of `C[C@@H]1O[C@@H](O[C@H]2CC[C@]3(C=O)[C@H]4CC[C@]5(C)[C@@H](C6=CC(=O)OC6)CC[C@]5(O)[C@@H]4CC[C@]3(O)C2)[C@H](O)[C@H](O)[C@H]1O` are 0.885 ± 0.13, 0.4 ± 0.12, 0.913 ± 0.025, 0.178 ± 0.15 and 0.263 ± 0.043.
In the same order, the values of `C[C@H](N)[C@H](O)c1ccc(O)c(O)c1` are 0.971 ± 0.042, 1.05 ± 0.057, 1.09 ± 0.17, 1.004 ± 0.0085 and 0.9685 ± 0.0078.
For the compound `C[C@]12C=CC(=O)C=C1CC[C@@H]1[C@@H]2CC[C@]2(C)C(=O)CC[C@@H]12`, the cell viability was 1.07 ± 0.11 in assay [1], 1.09 ± 0.035 in assay [2] and 1.11 ± 0.078 in assay [3]. Besides, the “TCF/Wnt firefly luciferase reporter signal” value in assay [4] came to 1.08 ± 0.19; in assay [5] it was 1.025 ± 0.0071.
Consider `CC1C=CC=CCCC=CC=CC=CC=CC(OC2OC(C)C(O)C(N)C2O)CC2OC(O)(CC(O)C(O)CCC(O)CC(O)CC(O)CC(=O)OC(C)C(C)C1O)CC(O)C2C(=O)O` (stereo not given), for which the cell viability in assay [1] came to 0.932 ± 0.04; in assay [2] it was 0.906 ± 0.023; in assay [3] it was 0.973 ± 0.031. Besides, the “TCF/Wnt firefly luciferase reporter signal” value amounted to 0.874 ± 0.0014 in assay [4] and 0.762 ± 0.0092 in assay [5].
On to `CC(C)C[C@H]1C(=O)N2CCC[C@H]2[C@]2(O)O[C@](NC(=O)[C@@H]3C=C4c5cccc6[nH]c(Br)c(c56)C[C@H]4N(C)C3)(C(C)C)C(=O)N12`, for which the cell viability was 1.05 ± 0.014 in assay [1], 0.974 ± 0.08 in assay [2] and 1.07 ± 0.014 in assay [3]. Also, the “TCF/Wnt firefly luciferase reporter signal” value in assay [4] came to 0.985 ± 0.021; in assay [5], 0.931 ± 0.052.
`NCC1(CC(=O)O)CCCCC1`: the cell viability came to 1 ± 0.083 in assay [1], 1.08 ± 0.021 in assay [2] and 0.981 ± 0.013 in assay [3]. Further, the “TCF/Wnt firefly luciferase reporter signal” value in assay [4] came out at 1.07 ± 0.057; in assay [5], 1.1 ± 0.064.
The like results for `NCC(=O)c1ccccc1` were, in that order, 0.981 ± 0.11, 0.999 ± 0.059, 0.983 ± 0.018, 0.851 ± 0.14 and 0.917 ± 0.2.
As to `NNCc1ccccc1`, the cell viability in assay [1] amounted to 1.08 ± 0.12; in assay [2], 1.1 ± 0.13; in assay [3], 1.06 ± 0.028. The “TCF/Wnt firefly luciferase reporter signal” value in assay [4] was found to be 1.07 ± 0.057; in assay [5], 1.03 ± 0.093.
The like results for `COC(=O)[C@H]1O[C@@H]2C[C@H]3O[C@@H](n4cnc5c(N)ncnc54)[C@H](OC)[C@H]3O[C@@]2(O)[C@@H](O)[C@@H]1O` [Herbicidin B] were, in that order, 0.988 ± 0.032, 1.04 ± 0.081, 1.05 ± 0.021, 0.857 ± 0.061 and 0.945 ± 0.051.
Take `CC(C)(C)NCC(O)c1ccccc1Cl` (stereo not given): the cell viability in assay [1] worked out at 1.045 ± 0.0071; in assay [2], 1.04 ± 0.079; in assay [3] it was 1.04 ± 0.028. In addition, the “TCF/Wnt firefly luciferase reporter signal” value in assay [4] was 0.949 ± 0.027; in assay [5], 1.06 ± 0.057.
The like results for `c1ccc(/N=N/c2ccccc2)cc1` were, in that order, 1.03 ± 0.021, 0.981 ± 0.027, 1.04 ± 0.028, 1.04 ± 0.088 and 0.986 ± 0.091.
For `C/C=C(\C)C(=O)O[C@H]1C[C@@H](OC(C)=O)[C@@]2(C(=O)OC)CO[C@H]3[C@@H](O)[C@@](C)([C@]45O[C@@]4(C)[C@H]4C[C@@H]5O[C@@H]5OC=C[C@@]54O)[C@H]4[C@]1(CO[C@]4(O)C(=O)OC)[C@@H]32`, the cell viability in assay [1] was found to be 0.998 ± 0.017; in assay [2] it was 0.999 ± 0.087; in assay [3], 0.959 ± 0.051. Moreover, the “TCF/Wnt firefly luciferase reporter signal” value in assay [4] is 0.973 ± 0.052; in assay [5], 0.962 ± 0.04.
The like results for `CNC(Cc1c[nH]c2ccccc12)C(=O)O` (stereo not given) were, in that order, 1.06 ± 0.11, 0.975 ± 0.0057, 1 ± 0.011, 1.03 ± 0.13 and 0.98 ± 0.13.
In the same order, the values of `CCCCCCCCCc1ccc(O)cc1` are 1.03 ± 0.028, 0.999 ± 0.016, 0.946 ± 0.0071, 1.19 ± 0.092 and 1.17 ± 0.05.
The like results for `CCCCCCCCC(=O)NCc1ccc(O)c(OC)c1` were, in that order, 1.04 ± 0.064, 0.972 ± 0.025, 0.981 ± 0.056, 0.792 ± 0.14 and 0.822 ± 0.061.
In the case of `NCC(CC(=O)O)c1ccc(Cl)cc1` (stereo not given), the cell viability was 0.998 ± 0.088 in assay [1], 0.9975 ± 0.0035 in assay [2] and 1.03 ± 0.028 in assay [3]. For the same compound, the “TCF/Wnt firefly luciferase reporter signal” value in assay [4] stood at 0.897 ± 0.1; in assay [5] it was 1.02 ± 0.12.

Source of the values: the supplement of paper PMC6522484.
